# Exocytosis inh: lytic granule exocytosis inhibition | TALL-104 LAMP-1 surface exposure, flow cytometry; cells stimulated with thapsigargin and PMA | 360,000 compounds, 0.66% hits | inhibition, % at 10 µM;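 active means inhibition above about 55%, limit read from the data; inconclusive means no clear call, values can overlap the other calls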
# Myeloid diff MLP: myeloid differentiation induction; calls only at 10 µM; AID 624256; ER-HoxA9 myeloid progenitors, lysozyme-GFP differentiation, flow cytometry; 360,000 compounds, 1% hits;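 active means normalized GFP-positive differentiation at or above the plate's own cutoff, the solvent-only control mean plus 3 SD; inconclusive means no clear call, values can overlap the other calls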;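 further: cells exposed to compound for four days before flow analysis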
# ABCB6 inh 2: human ABCB6 transporter inhibition; Q9NP58; K562-ABCB6 porphyrin accumulation, flow cytometry, 1 h; active compounds read low; fluorescence ratio to DMSO, % at 10 µM; 360,000 compounds, 0.19% hits;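 active means fluorescence ratio to DMSO below 75%, the collection mean minus 3 SD; inconclusive means too few cells collected in the well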;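 further: signal is porphyrin accumulated inside mitochondria; lower ratio means ABCB6 inhibition with less porphyrin fluorescence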
# Target sequence (Q9NP58 whole entry, looked up): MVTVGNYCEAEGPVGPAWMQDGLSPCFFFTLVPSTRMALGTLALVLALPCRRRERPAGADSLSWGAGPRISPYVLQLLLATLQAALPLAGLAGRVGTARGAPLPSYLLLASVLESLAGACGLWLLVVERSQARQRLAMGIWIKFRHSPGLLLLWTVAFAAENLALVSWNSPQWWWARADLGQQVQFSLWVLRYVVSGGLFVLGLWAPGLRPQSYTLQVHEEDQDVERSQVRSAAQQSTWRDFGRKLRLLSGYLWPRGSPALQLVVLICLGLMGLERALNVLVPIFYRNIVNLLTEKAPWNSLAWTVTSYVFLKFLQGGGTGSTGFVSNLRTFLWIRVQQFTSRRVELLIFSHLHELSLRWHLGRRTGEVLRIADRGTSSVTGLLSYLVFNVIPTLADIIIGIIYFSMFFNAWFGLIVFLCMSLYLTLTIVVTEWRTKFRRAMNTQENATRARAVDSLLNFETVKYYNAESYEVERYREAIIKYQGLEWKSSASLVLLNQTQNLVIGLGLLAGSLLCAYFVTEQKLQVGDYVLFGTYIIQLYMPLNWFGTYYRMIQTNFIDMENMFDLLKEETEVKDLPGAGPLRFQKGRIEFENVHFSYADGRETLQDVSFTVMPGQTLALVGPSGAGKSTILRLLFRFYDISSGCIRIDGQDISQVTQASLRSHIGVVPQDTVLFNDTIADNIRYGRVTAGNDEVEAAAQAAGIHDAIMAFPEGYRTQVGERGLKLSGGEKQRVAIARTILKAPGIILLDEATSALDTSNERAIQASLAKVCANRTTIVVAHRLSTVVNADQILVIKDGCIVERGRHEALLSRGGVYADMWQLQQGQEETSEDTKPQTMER
# Exocytosis CP01: lytic granule exocytosis inhibition; shares compounds with Exocytosis inh; TALL-104 cells, LAMP-1 externalization, flow cytometry; stimulated with PMA plus thapsigargin; inhibition, % at 10 µM; 1,500 compounds, 11% hits; in the data active means inhibition above about 60%
# A number is an active result; - = inactive; ? = inconclusive; . = no result given. A selection: hits, their analogues and other compounds. The true share with any hit is near 1.8%.
SMILES,Exocytosis inh,Myeloid diff MLP,ABCB6 inh 2,Exocytosis CP01
CCN(C[C@H]1N[C@@](Cc2ccccc2)(C(=O)OC)[C@H]2C(=O)N(Cc3ccccc3)C(=O)[C@@H]12)C(=O)Nc1ccc(C(F)(F)F)cc1,-,-,-,.
CCC1CCC(N2CCN(c3ccc([N+](=O)[O-])cc3)CC2)CC1 (stereo unspecified),74.5,-,-,-
Cc1cccn2c(=O)c3cc(C(=O)NC4CCCC4)c(=N)n(CCc4ccccc4)c3nc12,68.7,?,-,-
O=C1c2ccccc2C(c2nnnn2Cc2ccccc2)N1Cc1ccco1 (stereo unspecified),-,-,-,.
COc1ccc(NS(=O)(=O)c2cc(N)ccc2N2CCCCC2)cc1,-,-,-,.
COC(=O)c1sc2nc[nH]c(=O)c2c1C,-,-,-,.
COC(=O)c1ccc(S(=O)(=O)c2ccc(Cl)cc2)c(N)c1,-,-,-,.
COc1ccc(CCNc2ccc(N3C(=O)CC(C)C3=O)cc2[N+](=O)[O-])cc1OC (stereo unspecified),-,-,-,.
Clc1ccccc1OCCCOc1cccc2cccnc12,88,-,-,-
Cc1ccc2sc(N(CCCN(C)C)C(=O)c3ccc(S(=O)(=O)N(C)C4CCCCC4)cc3)nc2c1C,62,-,-,-
COc1ccc(/C=C/C(=O)NC(C)(C)C)cc1S(=O)(=O)N1CCOCC1,-,-,-,.
CCOc1ccc(OCCC(=O)N(CC)CC(=O)NCc2cccs2)cc1,-,-,-,.
Cc1oc(-c2ccccc2)cc1C(=O)NC1CCN(Cc2ccccc2)CC1,67,-,-,-
O=C1/C(=C/c2cccs2)SC(=S)N1c1cccc(O)c1,-,-,-,.
Cc1ccc(-c2nc3c(c(=O)[nH]c(=O)n3Cc3ccccc3)n2C)o1,97.5,-,-,-
O=c1c2ccc(F)cc2sn1-c1ccccc1,71,-,-,100
Cc1ccc(CSc2nnc([C@@H]3CCCN3C(=O)OC(C)(C)C)o2)cc1,-,-,-,.
O=S1(=O)CC(N2CCN(CCO)CC2)CN1Cc1cn(Cc2cccc(C(F)(F)F)c2)nn1 (stereo unspecified),-,-,-,.
CC(=O)Nc1ccc(NC(=O)c2cc(S(=O)(=O)N3CCCCC3)ccc2N2CCOCC2)cc1,-,-,-,.
CCOC(=O)C1(CCOc2ccccc2)CCN(Cc2ccc(OC)c(O)c2)CC1,71,-,-,-
CN1OC[C@@H]2CN[C@H](c3cccc(-c4ccc(C#N)cc4)c3)C[C@@H]21,-,-,-,.
CCc1ccc(NC(=O)CSc2nc3ccccc3c(=O)n2CCCN2CCC(C)CC2)cc1,86.7,-,-,-
COc1ccc(CNC(=O)C(c2ccc(C)o2)N(Cc2cccs2)C(=O)Cc2cccs2)cc1 (stereo unspecified),77.0,-,-,-
CCc1nc2ccc(C(=O)NCCCN3CCCC3=O)cn2c1N(C)Cc1ccc(OC)cc1,-,-,-,.
CCCOP(=O)(c1ccc(N(C)C)cc1)C(O)c1ccc(Br)cc1 (stereo unspecified),-,-,-,.
SMILES,Exocytosis inh,Myeloid diff MLP,ABCB6 inh 2,Exocytosis CP01
Cc1cccc(N(CC(=O)NCC2CCCO2)C(=O)CNS(=O)(=O)c2ccc(Cl)cc2)c1 (stereo unspecified),-,-,-,.
O=C(/C=C/c1ccco1)OCC(=O)c1ccc(OC(F)F)cc1,-,-,-,.
CNC(=O)c1c(NC(=O)c2ccc(S(=O)(=O)N3CCCCC3)cc2)sc2c1CCN(C(C)C)C2,-,?,-,.
COc1cc2c(cc1OC)C1Cc3ccc(OC)c(OC)c3C[N+]1([O-])CC2 (stereo unspecified),-,-,-,.
c1ccc(COc2ccc(-c3cc4nc(NCCN5CCOCC5)ccn4n3)cc2)cc1,61,-,-,-
O=C1c2cccc3cccc(c23)C(=O)N1CC1CCN(CC(O)COc2ccc3ccccc3c2)CC1 (stereo unspecified),58.0,-,-,-
COc1cccc(CNC(=O)[C@@H]2CCCN2C(=O)[C@@H]2CCCN2C(=O)c2cccc3ccccc23)c1,-,-,-,.
COc1ccc(-n2nnnc2S(=O)(=O)CC(=O)N2CCCCC2)cc1,60,?,-,-
O=C(c1ccc2[nH]ccc2c1)N1CCCC(Nc2ccccc2)C1 (stereo unspecified),-,-,-,.
O=C(CN1C(=O)c2ccccc2S1(=O)=O)Nc1ccccc1,-,-,-,.
CCN1C(=O)N(C)[C@@H](c2ccccc2)C(C(=O)OC)=C1C,-,-,-,.
NC(=O)c1ccccc1OCc1nnc(-c2ccccc2Br)o1,-,-,-,.
COc1ccc(CN2CCc3c([nH]c4ccccc34)C2)c(OC)c1C,55.7,-,-,-
CN1/C(=C\C(=O)c2cccc(S(=O)(=O)N3CCCCC3)c2)C(C)(C)c2ccccc21,-,-,-,.
CCOC(=O)c1c(CSCc2ccccc2)oc2ccc(O)c(CN(C)C)c12,85.0,-,-,-
O=S(=O)(NCc1cn2ccsc2n1)c1cccs1,-,-,-,.
Cc1ccc(OCc2nnc(-c3ccc(Cl)cc3)o2)cc1,-,-,-,.
CCN(c1ccccc1)S(=O)(=O)c1ccc(C(=O)Nc2ncccc2O)cc1,-,-,-,.
CN(Cc1ccccc1)N=Nc1ccccc1,-,-,-,.
NC(=O)c1cnccc1C=Cc1ccccc1,64,-,-,-
O=c1oc2ccccc2c2c1nc(C(F)(F)F)n2-c1ccccc1,66.7,-,-,-
CCNC(=O)C1CCCN(C(=O)c2ccccc2)CC1 (stereo unspecified),-,-,-,.
COc1cccc(CN(C)C(c2ccccc2)c2ccccc2)c1OC,89,-,-,-
Cc1ccc(C(C)C)c(OCCNCCc2ccccc2)c1,64.3,-,-,-
COc1ccccc1OCC(=O)NNC(=O)CCCC(=O)NNC(=O)COc1ccccc1OC,-,-,-,.
SMILES,Exocytosis inh,Myeloid diff MLP,ABCB6 inh 2,Exocytosis CP01
Nc1ncnc2c1ncn2[C@@H]1O[C@H](CNC(=O)[C@H](N)Cc2cscn2)[C@@H](O)[C@H]1O,-,-,-,.
Cc1cccc(C)c1NC(=O)C(c1ccc(C(F)(F)F)cc1)n1c(=O)c(-c2cc3ccccc3[nH]2)nc2ccccc21 (stereo unspecified),-,-,.,.
CN(C)CCCN(C(=O)CCSc1ccccc1)c1nc2cc3c(cc2s1)OCO3,60,?,-,70
C=CCNc1nc(NCCOc2ccccc2Cl)c2sc(-c3ccccc3)cc2n1,-,-,-,.
O=C(N/N=C\c1ccc(-c2ccc([N+](=O)[O-])cc2)o1)c1ccc2c(c1)OCO2,-,-,-,.
COc1ccc(CN(Cc2nc3ccccc3c(=O)[nH]2)C(=O)NC2CCCCC2)cc1,-,-,-,.
Cc1ccc(C(C)C)c(OCCCNCc2cccnc2)c1,-,-,-,.
FC(F)(F)c1ccccc1Cc1c(C2CCCCC2)nc2c3ccccc3ccn12,-,-,-,.

# Assay outcomes from PubChem BioAssay.
